According to PubChem BioAssay (Tox21):
Unmarked numbers belong to inactive results. Results filed as inconclusive are left out. Where a call stands in place of a potency, no number is given. The source made the active and inactive calls. Unless noted, calls follow the shape of the dose curve; as a rule, active = well fitted curve in the direction sought with a large enough effect in the repeat runs; inconclusive = weak or mixed curves; inactive = no such curve, though single readings can be large; an effect the other way counts as inactive or inconclusive.

Columns and labels:
[1] = qHTS assay for small molecules that induce genotoxicity in human embryonic kidney cells expressing luciferase-tagged ATAD5 (AID 651632); also: nearly all actives have a fitted effect of over 15% in size
Method in brief: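 Genotoxicity read-out via ATAD5-luciferase: HEK293T cells, 16 hr compound incubation at 37C, Amplite detection.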

[2] = qHTS assay for small molecule disruptors of the mitochondrial membrane potential (AID 720635); also: potency is read from the fitted curve at half-maximal effect
Method in brief: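 HepG2 cells (2,000/well) attached overnight at 37C, then took compound for 1 hr at 37C, 5% CO2. Mito-MPS dye was added for 30 min; fluorescence was read at 490/535 nm (monomers) and 540/590 nm (aggregates).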

[3] = qHTS assay to test for compound auto fluorescence at 590 nm (red) in HepG2 cells (AID 720674)
Method in brief: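 Intrinsic compound fluorescence in the red window (Ex/Em 540/590 nm) is measured in attached HepG2 cells exposed for 1 hr, DMSO vehicle as baseline, benchmarked to Rose Bengal sodium.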

[4] = qHTS assay to test for compound auto fluorescence at 535 nm (green) in HepG2 cells (AID 720675)
[5] = qHTS assay to test for compound auto fluorescence at 460 nm (blue) in HEK293 cells (AID 720678)
Method in brief: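 After cell attachment (4-5 hr, 37C), compounds were pinned onto HEK293 monolayers in 10% dialyzed FBS medium. The blue channel (405/460 nm) was read following overnight culture. Equivalency was calculated against triamterene.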

[6] = qHTS assay to test for compound auto fluorescence at 590 nm (red) in HEK293 cells (AID 720679)
Method in brief: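 Plates of HEK293 cells (10% dialyzed FBS) are treated with 23 nL compound or DMSO vehicle after a 4-5 hr attachment period, incubated overnight at 37C, and read for red fluorescence at 540/590nm.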

[7] = qHTS assay to test for compound auto fluorescence at 535 nm (green) in HEK293 cells (AID 720680)
[8] = qHTS assay to test for compound auto fluorescence at 460 nm (blue) in HEK293 cell free culture (AID 720681)
Method in brief: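 Test compounds were pinned into cell-free culture medium (DMEM with 10% FBS) and fluorescence was read directly at Ex/Em 405/460 nm. Signals were expressed as fluorescence equivalents of triamterene, with DMSO vehicle as control.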

[9] = qHTS assay to test for compound auto fluorescence at 535 nm (green) in HEK293 cell free culture (AID 720682)
Method in brief: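 Compounds were pin-transferred into cell-free DMEM with 10% FBS, and green fluorescence was read at excitation 485 nm and emission 535 nm. Intensities were expressed as fluorescein-equivalent values.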

[10] = qHTS assay to test for compound auto fluorescence at 590 nm (red) in HEK293 cell free culture (AID 720683)
Method in brief: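 Tox21 10K library compounds were pinned into cell-free DMEM with 10% FBS and fluorescence was read at excitation 540 nm. Activity is expressed as Rose Bengal sodium equivalency.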

[11] = qHTS assay to test for compound auto fluorescence at 590 nm (red) in HepG2 cell free culture (AID 720684)
Method in brief: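 Measured in medium alone (MEM containing 10% FBS) following pintool addition of compound; emission at 590 nm with 540 nm excitation, referenced to Rose Bengal sodium.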

[12] = qHTS assay to test for compound auto fluorescence at 460 nm (blue) in HepG2 cell free culture (AID 720685)
Method in brief: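 Compound (23 nL) or DMSO pinned into cell-free MEM with 10% FBS; blue fluorescence read at 405/460 nm excitation/emission, expressed as auto-fluorescence equivalency to triamterene.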

[13] = qHTS assay to test for compound auto fluorescence at 535 nm (green) in HepG2 cell free culture (AID 720686)
[14] = qHTS assay to test for compound auto fluorescence at 460 nm (blue) in HepG2 cells (AID 720687)
Method in brief: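 Cells (2,000/well in MEM with 10% FBS) attached overnight at 37 C, then were exposed to compound or DMSO for 1 hr at 37 C, 5% CO2. Fluorescence read at Ex/Em 405/460 nm, expressed as triamterene-equivalent signal.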

[15] = target: Glucocorticoid receptor (Homo sapiens) (UniProt P04150); assay: qHTS assay to identify small molecule agonists of the glucocorticoid receptor (GR) signaling pathway (AID 720691; active = well fitted activation curve with a large enough effect in the signal ratio in the repeat runs, not every such curve was filed as active; the % refers to the signal ratio)
Sequence of Glucocorticoid receptor (Homo sapiens) (P04150 whole entry, looked up): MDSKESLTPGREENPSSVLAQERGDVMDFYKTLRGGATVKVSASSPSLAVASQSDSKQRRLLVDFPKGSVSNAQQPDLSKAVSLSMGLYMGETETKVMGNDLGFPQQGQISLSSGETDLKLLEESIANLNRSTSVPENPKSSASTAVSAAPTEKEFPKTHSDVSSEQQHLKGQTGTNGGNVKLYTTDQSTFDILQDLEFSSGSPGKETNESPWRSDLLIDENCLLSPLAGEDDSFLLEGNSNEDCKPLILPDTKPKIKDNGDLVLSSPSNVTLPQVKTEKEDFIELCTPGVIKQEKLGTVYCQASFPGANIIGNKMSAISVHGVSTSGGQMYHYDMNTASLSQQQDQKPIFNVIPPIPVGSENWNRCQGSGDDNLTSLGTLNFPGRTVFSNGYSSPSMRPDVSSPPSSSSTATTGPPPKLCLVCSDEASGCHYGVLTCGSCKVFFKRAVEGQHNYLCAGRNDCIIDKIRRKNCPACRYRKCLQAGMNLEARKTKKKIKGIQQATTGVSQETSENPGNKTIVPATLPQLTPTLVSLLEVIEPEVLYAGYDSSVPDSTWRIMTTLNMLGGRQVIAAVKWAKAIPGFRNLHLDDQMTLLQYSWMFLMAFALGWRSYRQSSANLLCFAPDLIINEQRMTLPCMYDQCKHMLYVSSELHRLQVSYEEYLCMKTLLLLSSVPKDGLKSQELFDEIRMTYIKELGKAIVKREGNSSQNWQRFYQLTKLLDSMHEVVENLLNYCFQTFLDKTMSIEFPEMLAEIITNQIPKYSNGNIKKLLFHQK
Method in brief: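 Beta-lactamase reporter activity, read as fluorescence intensity, was measured in GR-bla HeLa cells exposed to compounds for 18 h at 37 C and then loaded with LiveBLAzer B/G FRET substrate for 2 h at room temperature.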

[16] = target: Glucocorticoid receptor (Homo sapiens) (UniProt P04150); assay: qHTS assay to identify small molecule antagonists of the glucocorticoid receptor (GR) signaling pathway (AID 720692; active = well fitted inhibition curve with a large enough effect in the signal ratio in the repeat runs, not every such curve was filed as active; the % refers to the signal ratio; also: potency is read from the fitted curve at half-maximal effect)
Method in brief: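 Fluorescence from cleaved LiveBLAzer B/G FRET substrate reports GRE-driven beta-lactamase in HeLa cells; compounds are tested against 5 nM dexamethasone (final) over 18 h at 37 C, substrate incubation 2 h at room temperature.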

[17] = qHTS assay for small molecule agonists of the p53 signaling pathway - cell viability (AID 651633; calls by dose curve; also: nearly all actives have a fitted effect of over 30% in size; also: potency is read from the fitted curve at half-maximal effect)
Method in brief: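 p53RE-bla cells, seeded at 4,000 per well and rested 5 h at 37 C/5% CO2, received compounds in DMSO for 16 h at 37 C. CellTiter-Glo was then added, and luminescence was read after 30 min at room temperature to gauge cytotoxicity.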

[18] = qHTS assay for small molecules that induce genotoxicity in human embryonic kidney cells expressing luciferase-tagged ATAD5 - cell viability (AID 651634; calls by dose curve; also: nearly all actives have a fitted effect of over 25% in size; also: potency is read from the fitted curve at half-maximal effect)
Method in brief: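 Live-cell protease activity (CellTiter-Fluor, fluorescence) indicates viability. HEK293T cells with luciferase-tagged ATAD5; 15.5 hr compound treatment at 37C.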

[19] = qHTS assay for small molecule disruptors of the mitochondrial membrane potential - cell viability (AID 720634; calls by dose curve; also: nearly all actives have a fitted effect of over 20% in size; also: potency is read from the fitted curve at half-maximal effect)
Method in brief: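 Human hepatoma HepG2 cells were treated for 1 hr with test chemicals, then given m-MPI dye and CellTiter-Glo. Cell viability reflects luminescence proportional to cellular ATP.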

| SMILES | Potency [1] | Potency [2] | outcome [3] | outcome [4] | Potency [5] | outcome [6] | outcome [7] | Potency [8] | outcome [9] | outcome [10] | outcome [11] | Potency [12] | outcome [13] | Potency [14] | Potency [15] | Potency [16] | Potency [17] | Potency [18] | Potency [19] |
| --- | --- | --- | --- | --- | --- | --- | --- | --- | --- | --- | --- | --- | --- | --- | --- | --- | --- | --- | --- |
| Nc1ccc(Cc2ccc(N)c(Cl)c2)cc1Cl | inactive | 59.1 µM (active) | inactive | inactive | inactive | inactive | inactive | inactive | inactive | inactive | inactive | inactive | inactive | inactive | inactive | 42.2 µM (active) |  |  |  |
| CCCCCCCCCCCCBr | inactive | 27.3 µM (active) | inactive | inactive | inactive | inactive | inactive | inactive | inactive | inactive | inactive | inactive | inactive | inactive | inactive | inactive |  |  |  |
| CC(=O)Nc1ccc2c(c1)Cc1ccccc1-2 |  | 31.1 µM (active) | inactive | inactive | inactive | inactive | inactive | inactive | inactive | inactive | inactive | inactive | inactive | inactive |  |  | inactive | inactive | inactive |
| O=[N+]([O-])c1cc(C(F)(F)F)c(Cl)c([N+](=O)[O-])c1Cl |  | 13.7 µM (active) | inactive | inactive | inactive | inactive | inactive | inactive | inactive | inactive | inactive | inactive | inactive | inactive |  |  | 27.3 µM (active) |  | 15.4 µM (active) |
| CC(C)N1C(=O)N(c2ccccc2)CSC1=NC(C)(C)C | inactive | 38.6 µM (active) | inactive | inactive | inactive |  | inactive | inactive | inactive | inactive | inactive | inactive | inactive | inactive | inactive |  |  |  | 15.4 µM (active) |
| CCCCCCCCCCCCCCCCCCn1cc[n+](C)c1 | inactive | 9.63 µM (active) | inactive | inactive | inactive |  | inactive | inactive | inactive | inactive | inactive | inactive | inactive | inactive | inactive |  |  | inactive |  |
| C=CC(=O)OCCCCOC(=O)C=C |  | inactive | inactive | inactive | inactive | inactive | inactive | inactive | inactive | inactive | inactive | inactive | inactive | inactive | inactive | 24.5 µM (active) |  | 54.5 µM (active) | inactive |
| CN(C)c1ccc(N=Nc2ccccc2)cc1 |  |  | inactive | inactive | inactive | inactive | inactive | inactive | inactive | inactive | inactive | inactive | inactive | inactive | inactive | inactive | inactive | 68.7 µM (active) | 48.6 µM (active) |
| O=C(O)C1C2CCC(O2)C1C(=O)O (centres undefined) |  |  | inactive | inactive | inactive |  | inactive | inactive | inactive | inactive | inactive | inactive | inactive | inactive | inactive | inactive | inactive |  |  |
| N#C/C=C/C#N |  |  | inactive | inactive | inactive | inactive | inactive | inactive | inactive | inactive | inactive | inactive | inactive | inactive | inactive |  | inactive |  | inactive |
| Oc1cc(Cl)c(Cl)c(Cl)c1 | inactive | 2.31 µM (active) | inactive | inactive | inactive | inactive | inactive | inactive | inactive | inactive | inactive | inactive | inactive | inactive | inactive |  |  |  |  |
| Nc1ccccc1C(=O)OC/C=C/c1ccccc1 | inactive | 19.4 µM (active) | inactive | inactive | inactive | inactive | inactive | inactive | inactive |  | inactive | inactive | inactive | inactive | inactive | inactive |  | inactive |  |
| ClC1=C(Cl)[C@]2(Cl)[C@H]3[C@H]([C@H]4C=C[C@H]3C4)[C@@]1(Cl)C2(Cl)Cl | inactive | 43.3 µM (active) | inactive | inactive | inactive | inactive | inactive | inactive | inactive | inactive | inactive | inactive | inactive | inactive | inactive | 49 µM (active) |  | inactive |  |
| O=c1[nH]c2ccccc2n1CCCN1CCC(n2c(=O)[nH]c3cc(Cl)ccc32)CC1 |  | inactive | inactive | inactive | inactive | inactive | inactive | inactive | inactive |  | inactive | inactive | inactive | inactive | inactive |  | inactive |  | inactive |
